# Screens as filed in PubChem BioAssay.
# Sampled rows, rich in hits. Any-hit rate of the full collection: about 7.1%.
# LASV entry inh – qHTS for Inhibitors of binding or entry into cells for Lassa Virus; Potency, µM (titrated, usually from 49.2 µM), without a hit: top-dose activity change, negative = inhibition, most hits filed as inhibitors; AID 720533, 2013; 18,000 tested, 4.1% active; Lassa virus pseudotyped entry inhibition, cell-based qHTS
# MARV entry inh – qHTS for Inhibitors of binding or entry into cells for Marburg Virus; 18,000 tested, 6.5% active; Potency, µM (top dose mostly 49.2 µM), for inactives: at the highest dose activity change, negative = inhibition, usual class: inhibitors; Marburg virus pseudotype entry/binding inhibition, cell-based
# Starred values were filed as active, the others as inactive; u = inconclusive; x = no result shown; ! = not confirmed by another sample; [ ] = another dose, or the depositor's remark. The call rests on the fitted dose curve; tested in HEK293 cells. On the % scale 0 is the no-effect control and ±100 the full control effect; potency means the concentration at half of the fitted maximal effect.
SMILES,LASV entry inh,MARV entry inh
NC(=NCCc1ccc(I)cc1)SCCCc1cnc[nH]1,17.8%,22.4µM*
C[C@H]1COc2cccc(F)c2S(=O)(=O)N1,18.8%,22.5%
COC(=O)CC=C[C@@H](C)[C@@H](C=NOC[C@@H](O)COCc1ccco1)NS(=O)(=O)c1ccc(C)cc1,-16.4%[8.59 µM],20.9%[8.59 µM]
CCc1nc(N)nc(N)c1-c1ccc(Cl)cc1,u,14.1µM*
C=CC[C@]1(C(=O)OC)C=C[C@H](C)[C@@H](c2ccccc2)N1C(=O)C(F)(F)F,9.7%[8.59 µM],-15.4%[8.59 µM]
C[C@H]1CC[C@H]2C(=O)N(Cc3ccccc3)C[C@@H](O)CN2[C@H]1c1cccc(Br)c1,x,10.3%[8.59 µM]
COC1=CC23CCCN2CCc2cc4c(cc2C3C1O)OCO4 (centres undefined),-4.7%,3.5%
C[C@@]12CCC(O)C[C@H]1CCC1C2CC[C@]2(C)C(=O)CCC12 (some centres undefined),-2.6%,-17.2%
O=S1(=O)CCSCCN1Cc1cccc(Cl)c1,x,17.9%
Cc1c(C2CCN(CCc3ccccc3)CC2)noc1-c1ccc(Cl)cc1,-11.9%,11.2µM*
OCc1ccc(-c2nc(-c3ccc4c(c3)OCO4)c(-c3ccccn3)[nH]2)cc1,-25.4%,u
O=C(C1CCCCC1)N1C[C@H](O)[C@H](n2cc(C3CC3)nn2)C[C@@H]1c1ccccc1,2.2%,22.0%
COCC=CC1=CC2=CC(=O)C(C)(OC(=O)c3cnc4ccccc4n3)C(=O)C2=CN1CCc1c[nH]c2ccccc12 (centres undefined),-11.3%[8.59 µM],22.3%[8.59 µM]
CC(=O)O[C@@H]1[C@@H](O)C2OC3C=C(C)C(=O)[C@@H](O)[C@]3(CO)C1(C)C21CO1 (some centres undefined),0.562µM*,0.355µM*
CC(=O)[C@]12[C@H](c3ccccc3)[C@@H]3CCN(C(=O)N[C@H]1c1ccccc1)[C@@]32C,-1.4%[8.59 µM],-11.2%[8.59 µM]
COc1ccc2c(c1)c(C1=C(c3c[nH]c4ccccc34)C(=O)NC1=O)cn2CCCN(C)C,u,7.08µM*
CC(C)c1c(C(=O)NCC(C)(C)N2CCOCC2)cnn1-c1nccc(-c2cccs2)n1,-3.5%,-15.6%
COC(=O)C1=C(C(=O)OC)[C@@H]2N(C)c3ccccc3[C@@]23CCC(=O)N(CCCOC(C)C)C3=N1,-20.1%[8.59 µM],-9.7%[8.59 µM]
CCCCCCN1C[C@@H](O)[C@H](n2cc(C3CC3)nn2)C[C@H]1c1ccc(C)cc1,x,-48.8%
COC(=O)N[C@H](C(C(=O)OC)=C(C)NCc1ccccc1)c1ccc(Cl)cc1,26.6%[8.59 µM],-16.7%[8.59 µM]
C[C@@H](ON=C1[C@H]2CCn3c(=O)n(-c4ccccc4)c(=O)n3[C@@H]2[C@H](O)[C@@H]2O[C@H]12)c1cn([C@@H]2COC[C@@H]2O)nn1,-18.6%[8.59 µM],35.5%[8.59 µM]
Nc1nc(-c2nn(Cc3ccccc3F)c3ncccc23)ncc1C1CC1,0.891µM*,0.562µM*
CCCCNc1c(C(=O)OCC)c(C)nc2c1cnn2CC,25.1µM*!,7.94µM*!
COCCNc1cc(-c2ccccc2CN(C)C)ncn1,-1.7%,-15.3%
CN(C)CCCN1c2ccccc2Sc2ccccc21,u,7.08µM*
SMILES,LASV entry inh,MARV entry inh
CCCCCCCCCCCCCCCCCCNC(=O)OC1CCN(C(=O)OC[C@H](COC(=O)N(Cc2cccc[n+]2CC)C(=O)c2ccccc2OC)OC)CC1,12.6µM*,11.2µM*
O=C(O)c1[nH]n(-c2ccc(S(=O)(=O)O)cc2)c(=O)c1N=Nc1ccc(S(=O)(=O)O)cc1,3.98µM*,u
Cc1cc(=O)oc2cc(NC(=O)C(CCCCN)NC(=O)C(CC3CCCCC3)NC(=O)OCC3c4ccccc4-c4ccccc43)ccc12 (centres undefined),5.3%,22.0%
O=C(O)P(=O)(O)O,-5.2%,1.0%
COC(=O)C1=C(C)N(Cc2ccccc2)C(=NCCc2cccnc2)NC1c1ccccc1 (centres undefined),6.4%[8.59 µM],-11.4%[8.59 µM]
Cc1ccc(-c2c(C)cc3oc(=O)cc(-c4ccccc4)c3c2C)cc1,u,-17.2%
O=S1(=O)CCSCCN1Cc1ccc(F)cc1F,17.7%,23.4%
NS(=O)(=O)c1cccc(N=Cc2c(O)[nH]c3ccccc23)c1,-12.3%,u
O=c1c2ccccc2[se]n1-c1ccccc1,25.1µM*!,22.4µM*!
COC1=C(C(=O)c2ccccc2)C(=O)[C@@]2(CC=C(C)C)C[C@@H]([S+](=O)([O-])c3ccccc3)C(C)(C)[C@@]1(CC=C(C)C)C2=O,x,-16.6%[8.59 µM]
CC#CCN1C(=O)NC(c2ccccc2)C(C(=O)OC)=C1C (centres undefined),8.1%[8.59 µM],u
